Source: PubChem BioAssay (NCATS)
Inconclusive results are not listed. Values without a mark were called inactive. Calls follow the shape of the dose curve; as a rule, active = well fitted cell-killing curve with a large enough effect; inconclusive = small, poorly fitted or top-dose-only effect, or effect the other way; inactive = flat fitted curve, though single readings scatter.

system: CASKI; test: Primary qHTS to identify gynecologic anti-cancer compounds using libraries of approved drugs and bioactive compounds (AID 1345084); conditions: Gynecologic cancer cell panel viability, ATPlite luminescence, 48 h; series mostly up to 57.5 µM; activity change, negative = cytotoxicity: at the top concentration; also: nearly all actives have a fitted effect of over 55% in size
Summary of the method: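 ATP-based viability (ATPlite), 1,000 cells/well, 16 h pre-incubation, 48 h compound at 37 C, 5% CO2, 15 min RT before read.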
% is scaled to controls: 0 for no effect and ±100 for the full control effect.

Row | SMILES | activity change, negative = cytotoxicity
1 | NCC(=O)O | 22.2% [at 25.3 µM]
2 | Cc1c(N)cccc1C(F)(F)F | 0.605%
3 | O=C(O)CCC(=O)OC[C@@H](NC(=O)C(Cl)Cl)[C@H](O)c1ccc([N+](=O)[O-])cc1 | -0.221%
4 | O=C(COCCOCCOCC(=O)Nc1c(I)cc(I)c(C(=O)O)c1I)Nc1c(I)cc(I)c(C(=O)O)c1I | -0.571%
5 | CC(=O)[C@@]1(O)CC[C@H]2[C@@H]3C[C@H](C)C4=CC(=O)CC[C@]4(C)[C@H]3CC[C@@]21C | -2.63%
6 | CCN(CC)CC(=O)OCC(=O)[C@@]1(O)CC[C@H]2[C@@H]3CCC4=CC(=O)CC[C@]4(C)[C@H]3[C@@H](O)C[C@@]21C | -2.42%
7 | C[C@@]12CCC[C@H]1[C@@H]1CC[C@H]3C[C@@H](O)CC[C@]3(C)[C@H]1CC2 | -4.66%
8 | CCCCC(CC)COC(=O)c1ccccc1C(=O)O (configuration not stated) | 2.16% [at 116 µM]
9 | N=C(N)c1ccc(OCCCOc2ccc(C(=N)N)cc2)cc1 | 2.55%
10 | CC(C)(C)CC(=O)OCC(=O)[C@@]1(O)CC[C@H]2[C@@H]3CCC4=CC(=O)C=C[C@]4(C)[C@H]3[C@@H](O)C[C@@]21C | -1.51%
11 | CN=C(N)NC(=O)Nc1c(C)cccc1C | 14.7%
12 | CO[C@@H]1[C@@H](O[C@@H]2O[C@H](C)[C@@H](O[C@H]3C[C@@](C)(O)[C@@H](O)[C@H](C)O3)[C@H](N(C)C)[C@H]2O)[C@@H](CC=O)C[C@@H](C)[C@@H](O[C@@H]2CC[C@H](N(C)C)[C@@H](C)O2)/C=C/C=C/C[C@@H](C)OC(=O)C[C@H]1OC(C)=O | -0.458%
13 | CN(C)CCOC(c1ccccc1)c1ccc(Br)cc1 (configuration not stated) | 0.121%
14 | O=C(CCCCC(=O)Nc1c(I)cc(I)c(C(=O)O)c1I)Nc1c(I)cc(I)c(C(=O)O)c1I | 0.96%
15 | OC[C@]1(O)OC[C@@H](O)[C@H](O)[C@@H]1O | -1.05%
16 | CN1CCC(=C2c3ccccc3CCc3cccnc32)CC1 | -3%
17 | CN1Cc2cc(C(=O)N3CCC(C4CCNCC4)CC3)ccc2NC(CC(=O)O)C1=O (configuration not stated) | 8.29%
18 | Nc1c(I)cc(I)c(C(=O)N(CCC(=O)O)c2ccccc2)c1I | 12.8%
19 | Cc1ccccc1N1CCN(CCc2nnc3n2CCCC3)CC1 | -0.763%

Row | SMILES | activity change, negative = cytotoxicity
20 | O=C(NO)c1ccccc1 | 11.2% [at 116 µM]
21 | Cc1ccc2ccc(Cl)cc2n1 | -2.46%
22 | Cc1ncc(CO)c(CO)c1O | -4.9%
23 | O=C1CC2(CCCC2)CC(=O)N1CCNCC1COc2ccccc2O1 (configuration not stated) | -3.45%
24 | CC(=O)OCC[N+](C)(C)C | 19.9%
25 | Oc1ccccc1 | -22.4%
26 | c1ccc(C(O[C@H]2CCCN(CCc3ccc4c(c3)OCO4)C2)c2ccccc2)cc1 | 4.66%
27 | CCCCC(=O)OCC(=O)[C@H]1[C@H](C)C[C@H]2[C@@H]3C[C@H](F)C4=CC(=O)C=C[C@]4(C)[C@@]3(F)[C@@H](O)C[C@@]21C | -4.66%
28 | O=C(OCC(O)CO)c1ccccc1Nc1ccnc2c(C(F)(F)F)cccc12 (configuration not stated) | 9.52%
29 | CN1C(CSCC(F)(F)F)Nc2cc(Cl)c(S(N)(=O)=O)cc2S1(=O)=O (configuration not stated) | 2.39%
30 | COc1cc(C=O)ccc1O | 13.4%
31 | O=C(O)/C=C(\CC(=O)O)C(=O)O | -1.7%
32 | O=C(CCCCCCCCC#CI)Oc1ccccc1 | -1.23%
33 | NC(=O)COCCN1CCN(C(c2ccccc2)c2ccc(Cl)cc2)CC1 (configuration not stated) | -2.02%
34 | COC(=O)C1=C(C)NC(COC(N)=O)=C(C(=O)OC(C)C)C1c1cccc(Cl)c1Cl (configuration not stated) | 8.92%
35 | CC(=O)OCC(=O)[C@@]1(O)[C@H](OC(C)=O)C[C@H]2[C@@H]3CCC4=CC(=O)C=C[C@]4(C)[C@@]3(F)[C@@H](O)C[C@@]21C | 0.884%
36 | O=C(c1ccccc1)c1ccccc1 | -7.65%
37 | C[C@H]1C[C@@H]2[C@H]([C@@H](O)C[C@@]3(C)[C@H]2CC[C@]3(O)C(=O)CO)[C@@]2(C)C=CC(=O)C=C12 | -1.91%
